What all share (assay): DAPPL (digital affinity profiling via proximity ligation, sequencing); 10 mM Tris-HCl pH 7.5, 50 mM NaCl, 1 mM DTT, 4% glycerol, room temperature, 30 min; GST-TFs on glutathione beads, 16-mer random dsDNA library, 0.1% formaldehyde crosslink after washing; high values mean tight binding
Common to all, as to settings: protein: recombinant; tags: N-terminal GST; dsDNA, one strand shown

In one assay the target is T1, ERF (Homo sapiens, UniProt P50548 1-548).
T1 sequence: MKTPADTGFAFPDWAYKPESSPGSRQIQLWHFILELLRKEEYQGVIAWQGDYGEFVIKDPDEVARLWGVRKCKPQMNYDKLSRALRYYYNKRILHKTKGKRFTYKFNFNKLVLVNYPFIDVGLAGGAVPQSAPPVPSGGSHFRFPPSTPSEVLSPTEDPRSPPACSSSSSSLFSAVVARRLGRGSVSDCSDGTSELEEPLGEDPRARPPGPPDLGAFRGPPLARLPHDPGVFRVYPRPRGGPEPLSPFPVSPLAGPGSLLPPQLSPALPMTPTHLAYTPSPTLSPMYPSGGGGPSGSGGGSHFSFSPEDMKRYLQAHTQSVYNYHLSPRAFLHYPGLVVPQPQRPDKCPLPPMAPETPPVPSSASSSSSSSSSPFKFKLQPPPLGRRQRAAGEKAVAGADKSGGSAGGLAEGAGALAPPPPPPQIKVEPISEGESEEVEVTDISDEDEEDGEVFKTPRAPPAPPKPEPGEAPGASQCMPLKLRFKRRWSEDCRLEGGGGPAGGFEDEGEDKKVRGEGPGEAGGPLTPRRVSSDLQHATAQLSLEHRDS
In a few lines:
(§1)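 GST fusions of human transcription factors were expressed in yeast and captured with glutathione beads. Once given DNA barcodes and pooled alongside a tag-only sample, they were incubated for 30 min at room temperature with 200 nmole of a random double-stranded 16-mer DNA library in Tris/NaCl/DTT/glycerol buffer, then washed, crosslinked (0.1% formaldehyde), proximity-ligated, PCR-amplified and sequenced on an Illumina NextSeq500. The binding signal of each hexamer is its read frequency for a factor divided by its frequency for the tag-only sample.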

A further assay addresses T2, ETV3L (Homo sapiens, UniProt Q6ZN32 1-361).
T2 sequence: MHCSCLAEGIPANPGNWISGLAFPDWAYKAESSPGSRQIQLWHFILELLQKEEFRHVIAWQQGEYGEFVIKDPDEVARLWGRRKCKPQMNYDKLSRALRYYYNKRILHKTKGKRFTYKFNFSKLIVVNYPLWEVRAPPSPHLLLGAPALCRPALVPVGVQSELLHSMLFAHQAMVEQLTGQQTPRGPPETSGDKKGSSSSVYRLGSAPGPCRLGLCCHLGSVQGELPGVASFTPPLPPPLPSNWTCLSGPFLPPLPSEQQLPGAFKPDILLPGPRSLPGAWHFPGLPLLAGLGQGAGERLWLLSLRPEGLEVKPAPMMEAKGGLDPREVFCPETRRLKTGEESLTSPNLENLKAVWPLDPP
In outline:
as §1

The target in a further assay is T3, ETS2 (Homo sapiens, UniProt P15036 1-469).
T3 sequence: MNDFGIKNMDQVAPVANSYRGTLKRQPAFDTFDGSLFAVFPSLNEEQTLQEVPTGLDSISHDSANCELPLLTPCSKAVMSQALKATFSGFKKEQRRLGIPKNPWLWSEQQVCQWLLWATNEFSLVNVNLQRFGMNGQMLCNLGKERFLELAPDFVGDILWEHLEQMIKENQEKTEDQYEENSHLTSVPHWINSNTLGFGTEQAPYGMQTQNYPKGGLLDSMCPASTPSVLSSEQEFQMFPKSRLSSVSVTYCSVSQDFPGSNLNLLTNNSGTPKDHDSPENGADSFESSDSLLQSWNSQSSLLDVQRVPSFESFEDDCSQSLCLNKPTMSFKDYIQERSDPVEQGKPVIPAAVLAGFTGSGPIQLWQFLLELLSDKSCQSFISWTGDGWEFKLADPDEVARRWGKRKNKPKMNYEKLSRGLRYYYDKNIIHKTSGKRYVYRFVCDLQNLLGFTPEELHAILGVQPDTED
In a few lines:
as §1

A further assay concerns the target T4, SPDEF (Homo sapiens, UniProt O95238 1-335).
T4 sequence: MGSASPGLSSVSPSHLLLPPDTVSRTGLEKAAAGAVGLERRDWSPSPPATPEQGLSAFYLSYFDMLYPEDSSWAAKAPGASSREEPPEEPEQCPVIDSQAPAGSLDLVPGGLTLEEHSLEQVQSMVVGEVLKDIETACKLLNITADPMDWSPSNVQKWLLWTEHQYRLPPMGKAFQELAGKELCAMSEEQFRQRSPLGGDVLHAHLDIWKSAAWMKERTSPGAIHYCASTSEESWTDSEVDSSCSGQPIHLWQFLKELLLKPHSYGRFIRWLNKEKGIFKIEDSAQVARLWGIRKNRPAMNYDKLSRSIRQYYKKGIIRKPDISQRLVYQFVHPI
In a few lines: as §1

The next assay concerns the target T5, ETV7 (Homo sapiens, UniProt Q9Y603 1-341).
T5 sequence: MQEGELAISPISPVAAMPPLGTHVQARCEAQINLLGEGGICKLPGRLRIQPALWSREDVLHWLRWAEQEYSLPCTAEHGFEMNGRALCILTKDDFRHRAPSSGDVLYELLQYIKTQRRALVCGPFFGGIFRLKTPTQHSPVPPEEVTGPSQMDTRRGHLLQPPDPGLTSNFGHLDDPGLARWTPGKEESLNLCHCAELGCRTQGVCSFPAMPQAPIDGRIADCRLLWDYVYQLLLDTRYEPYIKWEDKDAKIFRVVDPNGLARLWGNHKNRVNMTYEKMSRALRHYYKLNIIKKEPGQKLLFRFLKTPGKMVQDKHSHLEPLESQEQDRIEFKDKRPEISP
In a few lines: as §1

Another assay deals with T6, ELF5 (Homo sapiens, UniProt Q9UKW6-2 1-255).
T6 sequence: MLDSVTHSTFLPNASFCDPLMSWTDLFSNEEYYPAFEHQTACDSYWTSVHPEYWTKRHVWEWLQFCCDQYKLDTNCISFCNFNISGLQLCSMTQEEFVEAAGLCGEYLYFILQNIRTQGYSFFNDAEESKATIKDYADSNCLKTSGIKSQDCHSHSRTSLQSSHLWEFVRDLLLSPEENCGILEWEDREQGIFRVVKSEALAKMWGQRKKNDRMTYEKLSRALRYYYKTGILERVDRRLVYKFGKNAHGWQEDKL
In a few lines: as §1

The next assay addresses T7, ETV3 (Homo sapiens, UniProt P41162-2 1-143).
T7 sequence: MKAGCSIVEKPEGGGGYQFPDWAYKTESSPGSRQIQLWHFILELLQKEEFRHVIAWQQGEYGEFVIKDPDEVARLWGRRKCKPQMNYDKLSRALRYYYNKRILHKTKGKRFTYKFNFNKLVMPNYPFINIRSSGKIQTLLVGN
In outline: as §1

For a further assay, the target named is ETV6 (Homo sapiens, UniProt P41212 1-452). In outline: as §1
ETV6, sequence (P41212 whole entry): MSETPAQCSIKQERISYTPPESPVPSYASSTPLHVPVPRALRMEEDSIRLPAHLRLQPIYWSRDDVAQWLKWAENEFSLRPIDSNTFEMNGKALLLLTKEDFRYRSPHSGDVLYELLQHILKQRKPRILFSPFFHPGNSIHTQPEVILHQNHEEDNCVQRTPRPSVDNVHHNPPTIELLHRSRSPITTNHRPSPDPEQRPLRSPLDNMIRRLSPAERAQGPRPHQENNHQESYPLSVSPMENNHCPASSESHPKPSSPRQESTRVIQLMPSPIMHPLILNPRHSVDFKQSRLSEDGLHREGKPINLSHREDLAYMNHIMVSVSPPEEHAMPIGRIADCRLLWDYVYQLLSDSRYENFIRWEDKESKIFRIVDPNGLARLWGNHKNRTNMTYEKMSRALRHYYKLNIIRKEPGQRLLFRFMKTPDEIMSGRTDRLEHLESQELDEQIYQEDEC

Turning to ATAAAC, the binding signal is 1.19 fold enrichment (6-mer frequency, TF over GST control) in the assay with ERF; 1.18 fold enrichment (6-mer frequency, TF over GST control) with ETV3L; 1.18 fold enrichment (6-mer frequency, TF over GST control) in the assay with ETS2; 1.16 fold enrichment (6-mer frequency, TF over GST control) with SPDEF; 1.05 fold enrichment (6-mer frequency, TF over GST control) in the assay with ETV7; 1.17 fold enrichment (6-mer frequency, TF over GST control) in the assay with ELF5. Also, the binding signal is 1.1 fold enrichment (6-mer frequency, TF over GST control) with ETV3 and 1.19 fold enrichment (6-mer frequency, TF over GST control) with ETV6.
Consider TATGCG, for which the binding signal with ERF is 1.23 fold enrichment (6-mer frequency, TF over GST control); in the assay with ETV3L, 1.39 fold enrichment (6-mer frequency, TF over GST control); in the assay with ETS2, 1.43 fold enrichment (6-mer frequency, TF over GST control); in the assay with SPDEF it was 1.36 fold enrichment (6-mer frequency, TF over GST control); with ETV7, 1.51 fold enrichment (6-mer frequency, TF over GST control); in the assay with ELF5, 1.32 fold enrichment (6-mer frequency, TF over GST control). The binding signal in the assay with ETV3 was 1.58 fold enrichment (6-mer frequency, TF over GST control); with ETV6, 1.22 fold enrichment (6-mer frequency, TF over GST control).
As to TTTTAG, the binding signal with ERF is 1.26 fold enrichment (6-mer frequency, TF over GST control); in the assay with ETV3L it was 1.26 fold enrichment (6-mer frequency, TF over GST control); in the assay with ETS2, 1.2 fold enrichment (6-mer frequency, TF over GST control); with SPDEF it was 1.12 fold enrichment (6-mer frequency, TF over GST control); with ETV7 it was 1.24 fold enrichment (6-mer frequency, TF over GST control); in the assay with ELF5 it was 1.06 fold enrichment (6-mer frequency, TF over GST control). Besides, the binding signal with ETV3 is 1.21 fold enrichment (6-mer frequency, TF over GST control); in the assay with ETV6, 1.19 fold enrichment (6-mer frequency, TF over GST control).
On to GCCCTC, for which the binding signal was 1.26 fold enrichment (6-mer frequency, TF over GST control) in the assay with ERF; 1.09 fold enrichment (6-mer frequency, TF over GST control) with ETV3L; 1.24 fold enrichment (6-mer frequency, TF over GST control) with ETS2; 1.08 fold enrichment (6-mer frequency, TF over GST control) in the assay with SPDEF; 1.22 fold enrichment (6-mer frequency, TF over GST control) with ETV7; 1.1 fold enrichment (6-mer frequency, TF over GST control) in the assay with ELF5. Also, the binding signal was 1.17 fold enrichment (6-mer frequency, TF over GST control) with ETV3 and 1.05 fold enrichment (6-mer frequency, TF over GST control) with ETV6.
Consider TTCCAG, for which the binding signal with ERF is 1.09 fold enrichment (6-mer frequency, TF over GST control); with ETV3L, 1.09 fold enrichment (6-mer frequency, TF over GST control); with ETS2 it was 1.12 fold enrichment (6-mer frequency, TF over GST control); in the assay with SPDEF it was 1.04 fold enrichment (6-mer frequency, TF over GST control); with ETV7 it was 1.16 fold enrichment (6-mer frequency, TF over GST control); in the assay with ELF5, 1.18 fold enrichment (6-mer frequency, TF over GST control). Further, the binding signal in the assay with ETV3 was 1.06 fold enrichment (6-mer frequency, TF over GST control); with ETV6, 1.15 fold enrichment (6-mer frequency, TF over GST control).
Take CTGCCG: the binding signal is 1.27 fold enrichment (6-mer frequency, TF over GST control) with ERF; 1.23 fold enrichment (6-mer frequency, TF over GST control) in the assay with ETV3L; 1.32 fold enrichment (6-mer frequency, TF over GST control) in the assay with ETS2; 1.26 fold enrichment (6-mer frequency, TF over GST control) in the assay with SPDEF; 1.39 fold enrichment (6-mer frequency, TF over GST control) with ETV7; 1.33 fold enrichment (6-mer frequency, TF over GST control) in the assay with ELF5. Also, the binding signal with ETV3 is 1.44 fold enrichment (6-mer frequency, TF over GST control); with ETV6, 1.39 fold enrichment (6-mer frequency, TF over GST control).
Turning to ACCCGG, the binding signal with ERF was 1.48 fold enrichment (6-mer frequency, TF over GST control); with ETV3L, 1.69 fold enrichment (6-mer frequency, TF over GST control); in the assay with ETS2, 1.79 fold enrichment (6-mer frequency, TF over GST control); in the assay with SPDEF it was 2.23 fold enrichment (6-mer frequency, TF over GST control); in the assay with ETV7 it was 1.55 fold enrichment (6-mer frequency, TF over GST control); in the assay with ELF5, 1.91 fold enrichment (6-mer frequency, TF over GST control). Also, the binding signal with ETV3 was 1.82 fold enrichment (6-mer frequency, TF over GST control); in the assay with ETV6 it was 1.7 fold enrichment (6-mer frequency, TF over GST control).
Turning to GCCTAT, the binding signal with ERF was 1.23 fold enrichment (6-mer frequency, TF over GST control); with ETV3L, 1.28 fold enrichment (6-mer frequency, TF over GST control); with ETS2, 1.09 fold enrichment (6-mer frequency, TF over GST control); with SPDEF it was 1.27 fold enrichment (6-mer frequency, TF over GST control); with ETV7, 1.24 fold enrichment (6-mer frequency, TF over GST control); in the assay with ELF5, 1.15 fold enrichment (6-mer frequency, TF over GST control). The binding signal with ETV3 was 1.21 fold enrichment (6-mer frequency, TF over GST control); with ETV6, 1.19 fold enrichment (6-mer frequency, TF over GST control).
Consider CGGCTA, for which the binding signal in the assay with ERF is 1.07 fold enrichment (6-mer frequency, TF over GST control); with ETV3L it was 1.19 fold enrichment (6-mer frequency, TF over GST control); with ETS2, 1.07 fold enrichment (6-mer frequency, TF over GST control); in the assay with SPDEF, 1.25 fold enrichment (6-mer frequency, TF over GST control); with ETV7 it was 1.26 fold enrichment (6-mer frequency, TF over GST control); with ELF5, 1.19 fold enrichment (6-mer frequency, TF over GST control). Further, the binding signal with ETV3 is 1.12 fold enrichment (6-mer frequency, TF over GST control); with ETV6 it was 1.27 fold enrichment (6-mer frequency, TF over GST control).

The record behind these values is publication PMC7862700, “An all-to-all approach to the identification of sequence-specific readers for epigenetic DNA modifications on cytosine”.
